Measurements: PubChem BioAssay (NCATS)
Inconclusive results are not listed. Active and inactive are the calls of the source. Unless noted, the call rests on the fitted dose curve; in most records, active means well fitted curve in the direction sought with a large enough effect; inconclusive means small, poorly fitted or top-dose-only effect, or another doubt; inactive means no such curve, though single readings can be large; an effect the other way counts as inactive or inconclusive.

What was measured:
[1] = Cell Viability - LYMP2-004 (AID 966);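 further: plate controls were DMSO only for no effect and tetraoctylammonium bromide control for full effect; nearly all actives have a fitted effect of over 65% in size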
Procedure, shortened: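 AC50 values come from Hill modelling of concentration-dependent loss of intracellular ATP, measured by CellTiter-Glo luminescence. Human LYMP2-004 lymphoblastoid cells (2500/well) were exposed to compound for 24 h at 37 C.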

[2] = Cell Viability - LYMP2-005 (AID 967);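 further: series mostly up to about 92 µM; plate controls were DMSO only for no effect and 92 µM tetraoctylammonium bromide control for full effect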
Procedure, shortened: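 Steps: seed 2500 LYMP2-005 cells/well, incubate 5 h at 37 C, add compound, incubate 24 h at 37 C, add CellTiter-Glo, wait 30 min at RT, read luminescence. Concentration-response data fitted to Hill equation for AC50.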

[3] = Cell Viability - LYMP2-009 (AID 968);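 further: series mostly up to about 92 µM; 0% = DMSO alone and the full-kill end = tetraoctylammonium bromide at 92 µM; nearly all actives have a fitted effect of over 55% in size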
[4] = Cell Viability - LYMP2-011 (AID 969);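 further: 0% = DMSO only and full inhibition = 92 µM tetraoctylammonium bromide; nearly all actives have a fitted effect of over 60% in size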
Procedure, shortened: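 Cytotoxicity qHTS with ATP content as read-out: lymphoblastoid cells (2500/well) exposed to compound for 24 h at 37 C, then luciferase luminescence measured. Concentration-response data fitted with the standard Hill equation to give AC50.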

[5] = Cell Viability - LYMP2-013 (AID 970);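 further: series mostly up to about 92 µM; 0% = DMSO only and full inhibition = tetraoctylammonium bromide control; nearly all actives have a fitted effect of over 55% in size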
Procedure, shortened: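 qHTS cytotoxicity: ATP-dependent luminescence (CellTiter-Glo, 30 min room temperature) read after 24 h compound exposure at 37 C of 2500 LYMP2-013 lymphoblastoid cells per well. Concentration-response fitted with Hill equation to give AC50.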

[6] = Cell Viability - LYMP2-015 (AID 971);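 further: 0% = DMSO only and full effect = 92 µM tetraoctylammonium bromide; nearly all actives have a fitted effect of over 55% in size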
Procedure, shortened: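 Cytotoxicity readout: decrease in intracellular ATP (CellTiter-Glo luminescence) in 2500 LYMP2-015 lymphoblastoid cells/well after 24 h compound exposure at 37 C. Concentration-response data fitted with the standard Hill equation to give AC50.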

[7] = Cell Viability - LYMP2-017 (AID 972); further: series mostly up to about 92 µM; on the % scale 0 is the no-effect control and ±100 the full control effect; nearly all actives have a fitted effect of over 55% in size
Procedure, shortened: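 CellTiter-Glo luminescence (cellular ATP, 30 min RT) measured cytotoxicity after 24 hr compound treatment at 37 C. Cells were a human lymphoblastoid line, LYMP2-017, plated at 2500/well and incubated 5 hr first; concentration-response fitted with Hill equation for AC50.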

[8] = Cell Viability - LYMP2-019 (AID 973)
Procedure, shortened: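 AC50 values come from Hill-equation fits of luminescent intracellular ATP (CellTiter-Glo, 30 min, room temperature) following 24 h compound exposure at 37 C. Cells: LYMP2-019 lymphoblastoid line, 2500 per well, in complete culture medium.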

[9] = Cell Viability - LYMP2-021 (AID 974)
Procedure, shortened: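 AC50 values come from Hill-equation fits to CellTiter-Glo luminescence (ATP content), read after 24 hour compound exposure at 37 C of 2500 LYMP2-021 lymphoblastoid cells/well; tetraoctylammonium bromide as positive control.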

[10] = Cell Viability - LYMP2-023 (AID 975)
Procedure, shortened: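 Intracellular ATP, read by CellTiter-Glo luminescence, reports viability after 24 hr compound exposure at 37 C. 2500 lymphoblastoid cells/well (LYMP2-023) seeded 5 hr beforehand; Hill fits give AC50; positive control tetraoctylammonium bromide.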

[11] = Cell Viability - LYMP2-025 (AID 976);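 further: series mostly up to about 92 µM; plate controls were DMSO only for no effect and tetraoctylammonium bromide control for full effect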
Procedure, shortened: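 Cytotoxicity read as loss of intracellular ATP (luciferase luminescence) after 24 h compound treatment at 37 C. Uses LYMP2-025 lymphoblastoid cells in 1536-well format; Hill-equation modelling gives AC50; tetraoctylammonium bromide as positive control.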

[12] = Cell Viability - LYMP2-002 (AID 977);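 further: series mostly up to about 92 µM; plate controls were DMSO only for no effect and 92 µM tetraoctylammonium bromide for full effect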
Procedure, shortened: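 In this qHTS viability screen, 2500 human lymphoblastoid cells per well receive compound for 24 hr at 37 C, and luciferase-based ATP luminescence gives the viability signal. Tetraoctylammonium bromide serves as positive control.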

[13] = Cell Viability - LYMP2-007 (AID 979);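 further: cells exposed to compound for 24 h before reading; 0% = DMSO only and the negative end = 92 µM tetraoctylammonium bromide; nearly all actives have a fitted effect of over 60% in size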
Procedure, shortened: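 AC50 values come from Hill-equation fits of luminescent intracellular ATP (CellTiter-Glo, 30 min, room temperature) following 24 h compound exposure at 37 C. Cells: LYMP2-007 lymphoblastoid line, 2500 per well, in complete culture medium.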

[14] = Cell Viability - LYMP2-008 (AID 980); further: on the % scale 0 is the no-effect control and ±100 the full control effect; nearly all actives have a fitted effect of over 60% in size
Procedure, shortened: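 Cytotoxicity determined from ATP-dependent luciferase luminescence (CellTiter-Glo) following 24 h compound exposure of human lymphoblastoid LYMP2-008 cells at 37 C. Concentration-response data fitted to the Hill equation to give AC50.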

[15] = Cell Viability - LYMP2-010 (AID 981)
Procedure, shortened: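 CellTiter-Glo ATP luminescence measured cytotoxicity after 24 h compound exposure at 37 C. LYMP2-010 cells were seeded at 2500/well, with tetraoctylammonium bromide as control; concentration-response curves gave AC50 values by the Hill equation.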

[16] = Cell Viability - LYMP2-012 (AID 982)
[17] = Cell Viability - LYMP2-014 (AID 983);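 further: series mostly up to about 92 µM; plate controls were DMSO only for no effect and 92 µM tetraoctylammonium bromide for full effect; nearly all actives have a fitted effect of over 50% in size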
Procedure, shortened: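 Intracellular ATP loss, read by luciferase luminescence, measures acute cytotoxicity after 24 h compound exposure of lymphoblastoid LYMP2-014 cells (2500/well, 37 C). Concentration-response data fitted to the Hill equation for AC50.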

[18] = Cell Viability - LYMP2-016 (AID 984)
Procedure, shortened: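 qHTS, 1536-well: 2500 LYMP2-016 cells/well, 5 hr 37 C, compound added, 24 hr 37 C, CellTiter-Glo 30 min RT, luminescence. Tetraoctylammonium bromide positive control. AC50 via Hill fit.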

[19] = Cell Viability - LYMP2-018 (AID 985);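 further: plate controls were DMSO only for no effect and tetraoctylammonium bromide at 92 µM for full effect; nearly all actives have a fitted effect of over 50% in size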
Procedure, shortened: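 Viability read as CellTiter-Glo luminescence (cellular ATP) after 24 hr compound exposure at 37 C of 2500 LYMP2-018 lymphoblastoid cells/well, pre-plated 5 hr. Hill-equation modelling gave AC50.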

[20] = Cell Viability - LYMP2-020 (AID 986)
Procedure, shortened: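 Cytotoxicity in qHTS format: luminescent ATP readout from CellTiter-Glo after 24 h compound exposure at 37 C in complete medium. LYMP2-020 lymphoblastoid cells were seeded at 2500/well; concentration-response data fitted to the Hill equation for AC50.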

[21] = Cell Viability - LYMP2-022 (AID 987)
Procedure, shortened: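 Cytotoxicity read as decreased cellular ATP (CellTiter-Glo luminescence, 30 min room temperature) after 24 hours compound exposure of 2500 lymphoblastoid LYMP2-022 cells/well at 37 C. Concentration-response data fitted with standard Hill equation for AC50.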

[22] = Cell Viability - LYMP2-024 (AID 988);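 further: plate controls were DMSO only for no effect and 92 µM tetraoctylammonium bromide for full effect; nearly all actives have a fitted effect of over 60% in size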
Procedure, shortened: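 Cytotoxicity was taken as a decrease in ATP (CellTiter-Glo luminescence) after 24 hr compound exposure at 37 C of LYMP2-024 lymphoblastoid cells, 2500 cells/well. Concentration-response data were fitted to the Hill equation to give AC50.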

[23] = Cell Viability - LYMP2-026 (AID 989); further: on the % scale 0 is the no-effect control and ±100 the full control effect; nearly all actives have a fitted effect of over 50% in size
Procedure, shortened: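 Cytotoxicity read as ATP-dependent luminescence (CellTiter-Glo, 30 min room temperature) after 24 h compound treatment at 37 C. LYMP2-026 lymphoblastoid line seeded at 2500 cells/well; AC50 derived by standard Hill equation.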

[24] = Cell Viability - LYMP1-002 - Assay at 24 hr (AID 993); further: on the % scale 0 is the no-effect control and ±100 the full control effect
Procedure, shortened: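 qHTS cytotoxicity at 24 h: CellTiter-Glo ATP luminescence in lymphoblastoid line LYMP1-002 incubated with compound at 37 °C. Concentration-response modeled with the Hill equation for AC50; tetraoctylammonium bromide served as positive control.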

[25] = Cell Viability - LYMP1-002 - Assay at 40 hr (AID 994)
Procedure, shortened: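 Cytotoxicity was read as loss of cellular ATP (CellTiter-Glo luminescence) after 40 hr compound exposure at 37 C of 2500 LYMP1-002 lymphoblastoid cells per well. Concentration-response data were fitted with the standard Hill equation to give AC50.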

[26] = target: Voltage-gated inwardly rectifying potassium channel KCNH2 (Homo sapiens) (UniProt Q12809); assay: qHTS Assay for Small Molecule Inhibitors of the Human hERG Channel Activity (AID 588834);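 further: top concentration of the series differs between compounds; on the % scale 0 is the no-effect control and ±100 the full control effect; lower thallium flux fluorescence means stronger hERG block; nearly all actives have a fitted effect of over 50% in size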
Voltage-gated inwardly rectifying potassium channel KCNH2 (Homo sapiens), sequence (Q12809 whole entry, looked up): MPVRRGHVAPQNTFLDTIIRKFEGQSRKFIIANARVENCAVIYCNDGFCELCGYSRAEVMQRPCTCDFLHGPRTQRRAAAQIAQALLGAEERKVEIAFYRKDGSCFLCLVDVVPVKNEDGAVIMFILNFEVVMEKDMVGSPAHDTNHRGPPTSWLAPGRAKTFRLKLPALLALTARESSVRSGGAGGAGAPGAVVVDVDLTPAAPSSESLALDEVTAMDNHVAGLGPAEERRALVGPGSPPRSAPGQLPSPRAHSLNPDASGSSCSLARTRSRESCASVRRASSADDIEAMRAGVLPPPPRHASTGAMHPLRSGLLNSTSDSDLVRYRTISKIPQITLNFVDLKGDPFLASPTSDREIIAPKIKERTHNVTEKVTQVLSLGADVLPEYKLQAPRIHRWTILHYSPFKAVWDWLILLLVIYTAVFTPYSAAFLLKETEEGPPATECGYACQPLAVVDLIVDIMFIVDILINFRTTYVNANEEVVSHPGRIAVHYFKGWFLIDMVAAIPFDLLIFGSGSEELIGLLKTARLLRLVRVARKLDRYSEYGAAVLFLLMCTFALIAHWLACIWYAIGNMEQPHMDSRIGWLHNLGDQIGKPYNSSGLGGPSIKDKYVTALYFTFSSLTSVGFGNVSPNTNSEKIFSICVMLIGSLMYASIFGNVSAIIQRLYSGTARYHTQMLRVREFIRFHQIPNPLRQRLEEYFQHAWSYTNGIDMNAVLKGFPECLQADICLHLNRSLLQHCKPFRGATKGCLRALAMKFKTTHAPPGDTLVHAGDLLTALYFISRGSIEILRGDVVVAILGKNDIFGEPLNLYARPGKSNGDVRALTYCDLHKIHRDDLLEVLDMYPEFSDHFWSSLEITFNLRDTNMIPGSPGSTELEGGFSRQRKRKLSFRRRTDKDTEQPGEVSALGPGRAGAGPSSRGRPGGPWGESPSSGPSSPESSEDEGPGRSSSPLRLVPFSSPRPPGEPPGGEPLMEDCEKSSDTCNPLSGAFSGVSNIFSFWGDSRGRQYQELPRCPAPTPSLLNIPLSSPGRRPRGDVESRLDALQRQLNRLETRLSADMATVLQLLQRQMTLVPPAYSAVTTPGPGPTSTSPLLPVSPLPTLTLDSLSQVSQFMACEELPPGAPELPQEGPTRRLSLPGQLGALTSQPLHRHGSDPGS
Procedure, shortened: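 Thallium-flux (FluxOR) read-out on FDSS: fluorescence read 10 s before and 2 min after stimulation buffer. hERG-BacMam-transduced U2OS cells, compound exposure about 10 min. AC50 by standard Hill equation.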

[27] = target: Tumor necrosis factor (Homo sapiens) (UniProt P01375); assay: qHTS assay to identify small molecules that stimulate Tumor Necrosis Factor-alpha (TNF-alpha) secretion (AID 651757; active means well fitted curve in the direction sought with a large enough effect in the signal ratio; the % refers to the signal ratio; further: 0% is about no effect)
Tumor necrosis factor (Homo sapiens), sequence (P01375 whole entry, looked up): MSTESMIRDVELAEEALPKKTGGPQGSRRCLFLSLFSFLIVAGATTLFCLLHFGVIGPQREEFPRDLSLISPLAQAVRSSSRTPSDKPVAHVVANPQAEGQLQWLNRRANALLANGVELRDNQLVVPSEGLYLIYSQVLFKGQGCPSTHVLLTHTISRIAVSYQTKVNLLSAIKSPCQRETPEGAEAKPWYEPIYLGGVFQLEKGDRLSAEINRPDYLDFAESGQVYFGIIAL
Procedure, shortened: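 Secreted TNF-alpha quantified by TR-FRET sandwich of two labeled anti-TNF-alpha antibodies, incubated 3 hr at room temperature. Preceded by 17 hr, 37 C compound treatment of THP-1 cells at 3000 cells/well.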

[28] = qHTS assay to identify small molecules that stimulate interleukin-8 (IL-8) secretion (AID 651758; active means well fitted activation curve with a large enough effect in the signal ratio; the % refers to the signal ratio; further: 0% is about no effect)
Procedure, shortened: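 Quantitative HTS in THP-1 monocytic cells at 2000 cells per well, with 16 hrs compound incubation at 37 C. IL-8 in the medium was then quantified by HTRF immunoassay, read after 1-3 hrs at room temperature.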

[29] = qHTS assay for environmental chemicals that activate the Aryl hydrocarbon Receptor (AhR) signaling pathway (AID 651777); conditions: 1A2-DRE human hepatoma cells, luciferase, 24 h; activation: active compounds read high; further: % of control where 0% means no effect; nearly all actives have a fitted effect of over 15% in size
Procedure, shortened: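 Measured luciferase activity, read 30 min after One-Glo addition at room temperature, from human hepatoma cells bearing a dioxin response element–CYP1A2 promoter reporter and exposed to compound for 24 hr at 37 C.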

[30] = target: Peroxisome proliferator-activated receptor alpha (Homo sapiens) (UniProt Q07869); assay: qHTS assay for small molecule agonists of the peroxisome proliferator-activated receptor alpha (PPARalpha) signaling pathway (AID 651778); conditions: PathHunter PPARalpha complementation, chemiluminescence, 6 h; max response: active compounds read high; further: % of control where 0% means no effect
Peroxisome proliferator-activated receptor alpha (Homo sapiens), sequence (Q07869 whole entry, looked up): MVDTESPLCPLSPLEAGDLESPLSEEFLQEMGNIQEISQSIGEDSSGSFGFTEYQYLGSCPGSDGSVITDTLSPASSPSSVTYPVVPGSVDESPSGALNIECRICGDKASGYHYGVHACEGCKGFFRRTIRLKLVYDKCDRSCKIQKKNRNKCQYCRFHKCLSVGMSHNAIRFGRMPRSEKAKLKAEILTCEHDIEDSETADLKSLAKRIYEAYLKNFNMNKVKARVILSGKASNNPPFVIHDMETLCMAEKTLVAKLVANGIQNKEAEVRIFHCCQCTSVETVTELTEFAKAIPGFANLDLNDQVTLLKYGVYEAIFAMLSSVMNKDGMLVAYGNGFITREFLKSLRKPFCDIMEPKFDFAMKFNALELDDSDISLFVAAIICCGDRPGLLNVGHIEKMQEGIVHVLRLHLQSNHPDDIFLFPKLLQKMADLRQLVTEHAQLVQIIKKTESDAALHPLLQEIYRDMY
Procedure, shortened: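 Cells plated at 2,000/well and held overnight at 37 C, 5% CO2, then compound added by pin tool for 6 hr; after PathHunter detection reagent and 60 min at room temperature, chemiluminescence from enzyme complementation was read.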

[31] = target: Nuclear receptor ROR-gamma (Homo sapiens) (UniProt P51449); assay: qHTS assay for small molecule antagonists of the retinoid-related orphan receptor gamma (ROR-gamma) signaling pathway (AID 651802)
Nuclear receptor ROR-gamma (Homo sapiens), sequence (P51449 whole entry, looked up): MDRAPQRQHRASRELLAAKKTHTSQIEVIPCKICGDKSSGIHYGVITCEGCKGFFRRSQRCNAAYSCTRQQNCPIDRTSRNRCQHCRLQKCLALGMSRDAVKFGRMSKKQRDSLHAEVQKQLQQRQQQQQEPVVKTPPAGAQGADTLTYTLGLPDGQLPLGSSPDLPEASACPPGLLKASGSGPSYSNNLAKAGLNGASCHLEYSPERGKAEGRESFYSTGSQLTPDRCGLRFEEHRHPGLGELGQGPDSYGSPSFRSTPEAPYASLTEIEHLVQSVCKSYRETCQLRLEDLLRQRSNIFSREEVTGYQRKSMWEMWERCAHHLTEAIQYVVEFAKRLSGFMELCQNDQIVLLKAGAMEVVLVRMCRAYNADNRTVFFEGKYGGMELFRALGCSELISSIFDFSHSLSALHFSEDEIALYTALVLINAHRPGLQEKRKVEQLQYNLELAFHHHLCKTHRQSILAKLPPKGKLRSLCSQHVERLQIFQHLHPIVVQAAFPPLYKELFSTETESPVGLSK
Procedure, shortened: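 Luminescence (One-Glo, 30 min RT) measured 16 h after compound addition and doxycycline induction at 37C. Reporter: RORE-luciferase under TET-inducible ROR-gamma in CHO cells.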

[32] = qHTS assay for small molecule agonists of the antioxidant response element (ARE) signaling pathway measured by Nrf2-dependant transcriptional activity (AID 720636; active means well fitted curve in the direction sought with a large enough effect in the repeat runs; an effect the other way counts as inactive or inconclusive;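 further: HepG2 cells with an ARE-driven luciferase reporter; % of control where 0% means no effect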)
Procedure, shortened: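 In HepG2 cells engineered with an Nrf2-responsive luciferase gene, ARE induction was quantified as luminescence after 16 hr compound treatment at 37 C.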

[33] = qHTS assay for small molecule antagonists of the retinoid-related orphan receptor gamma (ROR-gamma) signaling pathway - cell viability counter screen (AID 720652; active means well fitted curve in the direction sought with a large enough effect in the repeat runs; an effect the other way counts as inactive or inconclusive;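 further: CHO reporter cells with doxycycline-induced ROR-gamma expression; series mostly up to about 92 µM; compound exposure lasted 16 hr before ATP read; on the % scale 0 is the no-effect control and ±100 the full control effect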)
Procedure, shortened: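 Cytotoxicity counter screen: intracellular ATP (CellTiter-Glo luminescence) measured in the doxycycline-induced CHO RORE-luciferase reporter line after 16 hr compound exposure at 37 C, 5% CO2.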

[34] = qHTS assay for small molecule agonists of the antioxidant response element (ARE) signaling pathway measured by Nrf2-dependant transcriptional activity - cell viability counter screen (AID 720653; active means well fitted curve in the direction sought with a large enough effect in the repeat runs; an effect the other way counts as inactive or inconclusive; further: on the % scale 0 is the no-effect control and ±100 the full control effect); conditions: ARE-bla HepG2 viability, CellTiter-Glo ATP luminescence, 16 h; max response: active compounds read low
Procedure, shortened: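 ARE-bla HepG2 cells (2,000/well) rested 5 hrs at 37C/5% CO2, then exposed to compounds in DMSO for 16 hrs. Viability was read in the same wells as intracellular ATP by luminescence, 30 min at room temperature after reagent addition.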

[35] = qHTS assay for cell viability of HEK293 cells (AID 743288); conditions: ATP luminescence (CellTiter-Glo), 18 h; max response: active compounds read low
Procedure, shortened: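 ATP luminescence (CellTiter-Glo) reports metabolically competent cell number after parental HEK293 cells, 2,000/well, were treated with DMSO-dissolved compounds for 18 h at 37 C; reagent incubation 30 min, room temperature.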

[36] = qHTS assay for cell viability of the p53RE-bla HCT-116 cell line (AID 743292)
Procedure, shortened: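 Intracellular ATP of p53RE-bla HCT-116 cells measured by luciferase luminescence following 16 h compound incubation at 37 C; DMSO-only wells served as vehicle controls.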

[37] = qHTS assay for small molecule activators of the human pregnane X receptor (PXR) signaling pathway (AID 720659; call rule not given here; further: 0% is about no effect)

O=C(OCC(COC(=O)c1ccccc1)(COC(=O)c1ccccc1)COC(=O)c1ccccc1)c1ccccc1
inactive: Potency [1] | Potency [2] | Potency [3] | Potency [4] | Potency [5] | Potency [6] | Potency [7] | Potency [8] | Potency [9] | Potency [10] | Potency [11] | Potency [12] | Potency [13] | Potency [14] | Potency [15] | Potency [16] | Potency [17] | Potency [18] | Potency [19] | Potency [20] | Potency [21] | Potency [22] | Potency [23] | Potency [24] | Potency [25] | Potency [26] | outcome [27] | outcome [28] | activation [29] -0.471% | max response [30] -8.1% | Potency [31] | Potency [32] | Potency [33] | max response [34] 3.26% | max response [35] -3% | Potency [36] | outcome [37]
